Results published in PubChem BioAssay (NCI).
Compounds without any hit were thinned out: in the full panel of roughly 83,000, 20% have a hit.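 48-hour exposure, single concentration, 96-well plates; percent growth endpoint where 0 means no net growth. Active: below 10.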 Unmarked numbers belong to inactive results. The source made the active and inactive calls.

Tests used:
Test in all cases: NCI-60 one-dose screen, 48 h (100 = growth as untreated, 0 = no growth, -100 = all killed)
DU-145 prostate = conditions: 10 µM unless noted
K-562 leukemia = conditions: 10 µM unless noted
MALME-3M melanoma = conditions: 10 µM unless noted
MDA-MB-231 breast = conditions: 10 µM unless noted
RXF 393 renal = conditions: 10 µM unless noted
SF-268 CNS = conditions: 10 µM unless noted
SF-295 CNS = conditions: 10 µM unless noted
SF-539 CNS = conditions: 10 µM unless noted
UACC-257 melanoma = conditions: 10 µM unless noted
M14 melanoma = conditions: 10 µM unless noted
HCT-15 colon = conditions: 10 µM unless noted
HT29 colon = conditions: 10 µM unless noted
SNB-75 CNS = conditions: 10 µM unless noted
SNB-19 CNS = conditions: 10 µM unless noted
U251 CNS = conditions: 10 µM unless noted
PC-3 prostate = conditions: 10 µM unless noted
SK-MEL-5 melanoma = conditions: 10 µM unless noted
UACC-62 melanoma = conditions: 10 µM unless noted
LOX IMVI melanoma = conditions: 10 µM
SK-MEL-28 melanoma = conditions: 10 µM unless noted

SMILES	growth (DU-145 prostate)	growth (K-562 leukemia)	growth (MALME-3M melanoma)	growth (MDA-MB-231 breast)	growth (RXF 393 renal)	growth (SF-268 CNS)	growth (SF-295 CNS)	growth (SF-539 CNS)	growth (UACC-257 melanoma)	growth (M14 melanoma)	growth (HCT-15 colon)	growth (HT29 colon)	growth (SNB-75 CNS)	growth (SNB-19 CNS)	growth (U251 CNS)	growth (PC-3 prostate)	growth (SK-MEL-5 melanoma)	growth (UACC-62 melanoma)	growth (LOX IMVI melanoma)	growth (SK-MEL-28 melanoma)
CC1CCC(C(C)(C)[N+](C)(C)C)CC1 (centres undefined)	102%	116%	96.1%	103%	111%	95.8%	101%	96%	99.6%	98.1%	98.1%	97.8%	89%	101%	96.6%	96.9%	103%	104%	102%	
Nc1nc(Cl)cc(Cl)n1	108%	92.3%	90.8%	114%	102%	100%	106%	107%	85.5%	96.4%	102%	86.8%	91.4%	113%	102%	98.5%	98.8%	107%	92.5%	119%
CCCCCCCCCCC(=O)CCCCCCCCCC	111%	103%	99.1%	119%	113%	108%	93.7%	98.1%	101%	99.9%	99.7%	104%	95.9%	109%	101%	97.8%	102%	105%	94.6%	106%
O=c1cc(Cl)nc2ccccn12	110%	110%	117%	120%	106%	112%	106%	102%	107%	107%	109%	111%	109%	103%	107%	96.7%	105%	117%	103%	101%
CCOc1ccc(C(=O)NCC(C)C)cc1	110%	102%	101%	93.2%	108%	102%	99.5%	94.4%	110%	97%	103%	106%	81.8%	99.3%	101%	98.1%	101%	101%	97.2%	106%
Cc1ccc(N2C(=O)c3cccc4c(N)c(S(=O)(=O)O)cc(c34)C2=O)cc1	120%	103%	135%	106%	111%	108%	129%	107%	114%	111%	105%	124%	111%	112%	96.7%	90%	102%	97.4%	95%	124%
C=CC(C)C(C)(C)O (centres undefined)	105%	94%	107%	103%	105%	95.3%	102%	105%	109%	102%	104%	101%	101%	109%	103%	100%	107%	102%	99.2%	113%
Oc1ccc(N=Cc2ccc(OCc3ccccc3)cc2)cc1	108%	120%	93.5%	92.5%	99.2%	103%	92%	105%	118%	104%	96.6%	109%	92.1%	91.3%	102%	92.5%	92.2%	88.6%	100%	106%
Clc1cccc(Cl)c1CSc1nc2ccccc2n2cccc12	92.8%	89%	91.4%	98.2%	97.6%	96.9%	98%	102%	95.6%	94.1%	68.2%	79.6%	86.5%	105%	95.3%	96.5%	103%	96.3%	96.4%	103%
COc1nc2ccccc2s1	110%	102%	111%	115%	118%	101%	113%	90.7%	84.8%	93.5%	98%	102%	81%	110%	108%	89.1%	97.5%	103%	82.1%	100%
NC(=O)N1CCOCC1	123%	96.6%	111%	128%	117%	109%	115%	117%	119%	108%	106%	92.4%	66%	101%	107%	87.1%	105%	104%	107%	106%
Clc1ccc(-c2noc(/C=C\c3ccccc3)n2)cc1	108%	94.6%	95%	109%	104%	106%	89.9%	101%	104%	101%	95%	102%	103%	102%	91.2%	102%	97.6%	100%	97.5%	106%
Cc1cc(Nc2ccc3c(c2)OCO3)c2cc3c(cc2n1)OCO3	3.67% (active)	36.8%	24.4%	32.3%	6.97% (active)	37.9%	-62.6% (active)	-15.5% (active)	75.7%	-16.7% (active)	19.9%	15.8%	25.6%	0.716% (active)	19.9%	10.6%	22.6%	34%	14.3%	34.2%
c1ccc2[nH]c(Cc3nc4ccccc4[nH]3)nc2c1	109%	126%	89%	106%	114%	131%	101%	105%	111%	94.3%	107%	112%	94.9%	130%	106%	93.7%	104%	105%	109%	94.3%
Cc1nc(O)cc(=O)[nH]1	113%	112%	106%	124%	111%	105%	118%	114%	92.1%	105%	119%	108%	97.1%	109%	118%	97%	109%	113%	108%	110%
Cc1cc(=O)n(Nc2ccccc2)c(O)c1C#N	109%	92.5%	105%	103%	124%	102%	101%	104%	116%	99.4%	112%	105%	97.4%	103%	103%	99.4%	104%	103%	96.6%	111%
O=C1CSc2ccccc2N1	116%	122%	108%	115%	120%	104%	110%	129%	101%	113%	118%	100%	76.2%	96.3%	96.7%	93.1%	109%	106%	88%	105%
